Assay outcomes: PubChem BioAssay, National Center for Advancing Translational Sciences (NCATS)
This is a sample that favours compounds with a hit; in the whole collection about 18% have one here.
IL1B secr inh – qHTS for Inhibitors of Inflammasome Signaling: IL-1-beta AlphaLISA Primary Screen | THP-1 LPS/ATP IL-1B secretion, AlphaLISA, 16 h; active compounds read low | activity change, % at 57.5 µM | 360,000 tested, 4.7% active | AID 743279, 2014; in the data active means activity change below about -50%; inconclusive means mostly about -30% to -49%
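THP-1 cells pretreated 1 hr with compounds (up to 57.5 uM final), then stimulated with LPS (250 ng/mL final) plus ATP (1.25 mM final); secreted IL-1B measured by AlphaLISA after 16 hr, decreased signal indicating inhibition.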
VP16 counter – VP16 counterscreen qHTS for inhibitors of ROR gamma transcriptional activity. AID 2546, 2010. Drosophila S2 Gal4-VP16 UAS-luciferase, luminescence, 20 h. 310,000 tested, 3.5% active. Potency, µM (series often up to 53.6 µM), for the others: at the top dose activity, negative = inhibition, hits mostly inhibitors;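 further: Gal4-VP16 expression switched on by copper sulfate through the metallothionein promoter; potency means the concentration at half of the fitted maximal effect; nearly all actives have a fitted effect of over 50% in size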
LDHA inh – qHTS assay for inhibitors of human lactate dehydrogenase; L-lactate dehydrogenase A chain (Homo sapiens), P00338; purified LDHA, NADH/diaphorase-resazurin fluorescence; active compounds read low; activity change, % (values are at about 110 or 230 µM); 480,000 tested, 0.15% active; AID 1347041, 2019; in the data active means activity change below about -30%; inconclusive means mostly about -25% to -30%;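 further: plate controls were DMSO wells for no effect and wells without enzyme for full effect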
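Enzyme activity of human lactate dehydrogenase 5 (2 nM; 0.06 mM NADH, 0.2 mM pyruvate, 5 min, RT) is measured via a resazurin/diaphorase fluorescence readout of residual NADH.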
DT40 TDP1 no CPT – qHTS for Inhibitors of human tyrosyl-DNA phosphodiesterase 1 (TDP1): qHTS in cells in absence of CPT | DT40 Tdp1-/- hTDP1 cells, no CPT, ATP luminescence, 48 h | Potency, µM (top dose mostly 46.2 µM), for the others: at the highest dose activity change, negative = growth inhibition, hits mostly inhibitors | 420,000 tested, 15% active; further: potency means the concentration at half of the fitted maximal effect; nearly all actives have a fitted effect of over 55% in size
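Stably hTDP1-transfected Tdp1-null chicken DT40 cells were treated with library compounds minus camptothecin and grown for at least 48 hr at 37 °C, after which cellular ATP was quantified by luminescence.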
TDP1 cell CPT – qHTS for Inhibitors of human tyrosyl-DNA phosphodiesterase 1 (TDP1): qHTS in cells in presence of CPT; 420,000 tested, 12% active; Potency, µM (titrated, usually from 46.2 µM), for inactives: at the highest dose activity change, negative = growth inhibition, hits mostly inhibitors; chicken DT40 Tdp1-/-;hTDP1 cells + 20 nM CPT, ATP luminescence, 48 h; further: potency means the concentration at half of the fitted maximal effect; nearly all actives have a fitted effect of over 55% in size
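Cell growth measured by CellTiter-Glo luminescence after a minimum 48 h, 37 C compound exposure with 20 nM CPT in Tdp1-knockout DT40 cells stably expressing hTDP1, seeded 400/well; qHTS titration format.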
RORg inh – qHTS for inhibitors of ROR gamma transcriptional activity | Nuclear receptor ROR-gamma (Mus musculus), P51450 | Drosophila S2 Gal4-RORgamma UAS-luciferase reporter, 20 h | Potency, µM (top dose mostly 53.6 µM), inactives show at the top dose activity change, negative = inhibition, usual class: inhibitors | 310,000 tested, 5.4% active; further: potency means the concentration at half of the fitted maximal effect; nearly all actives have a fitted effect of over 60% in size
Target sequence (P51450 whole entry, looked up, the tested form may be a part): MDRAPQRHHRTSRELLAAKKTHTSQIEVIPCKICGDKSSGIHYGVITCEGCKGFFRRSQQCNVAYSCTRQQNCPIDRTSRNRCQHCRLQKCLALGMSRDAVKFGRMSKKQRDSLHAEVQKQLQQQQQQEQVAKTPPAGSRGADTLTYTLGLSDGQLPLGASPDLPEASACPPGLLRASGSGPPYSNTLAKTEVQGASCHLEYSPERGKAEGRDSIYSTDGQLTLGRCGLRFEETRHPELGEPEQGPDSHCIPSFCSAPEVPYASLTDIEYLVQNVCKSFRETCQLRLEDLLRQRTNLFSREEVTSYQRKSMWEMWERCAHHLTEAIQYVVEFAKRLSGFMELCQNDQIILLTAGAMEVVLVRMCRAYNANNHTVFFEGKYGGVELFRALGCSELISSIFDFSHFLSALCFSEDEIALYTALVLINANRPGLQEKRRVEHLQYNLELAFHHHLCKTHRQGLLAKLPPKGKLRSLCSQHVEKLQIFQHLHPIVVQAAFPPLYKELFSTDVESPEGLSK
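Luminescence from a UAS-regulated Photinus luciferase reporter in stably transfected Drosophila Schneider cells is measured; decreased signal marks ROR gamma inhibition. Fusion expression is induced by 700 uM copper sulfate for 20 hr.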
The depositor's hits bear a star; ? = inconclusive; nt = no result shown; ! = a repeat was not active; [ ] = dose if it differs, or a comment. Unless noted, the call rests on the fitted dose curve; in most records, active means well fitted curve in the direction sought with a large enough effect; inconclusive means small, poorly fitted or top-dose-only effect, or another doubt; inactive means no such curve, though single readings can be large; an effect the other way counts as inactive or inconclusive. Unless noted, on the % scale 0 is the no-effect control and ±100 the full control effect.

SMILES | IL1B secr inh | VP16 counter | LDHA inh | DT40 TDP1 no CPT | TDP1 cell CPT | RORg inh
Cc1nc(NCc2cccnc2)c2c3c(sc2n1)CC(C)CC3 (stereo unspecified) | -4 | 1.8µM* | -10 | ? | ? | 0.71µM*
CCCc1nc2ccccc2c(C(=O)OCC(=O)NC(=O)NC(C)C)c1CC | nt | nt | 3 | nt | nt | nt
CC1(c2cccc3ccccc23)NC(=O)N(Cc2ncc(-c3ccccc3)o2)C1=O (stereo unspecified) | nt | nt | 9 | nt | nt | nt
COc1ccccc1NC(=O)c1cnc(N2CCCCC2)c2ccccc12 | nt | nt | 9 | nt | nt | nt
Cc1noc(C)c1-c1ccc2ncnc(NCC3CCCCN3C)c2c1 (stereo unspecified) | nt | 5% | 2 | nt | nt | -30%
Cc1cc(C)n(-c2nc3c(c(=O)n(C)c(=O)n3C)n2Cc2ccccc2Cl)n1 | nt | nt | -1 | nt | nt | nt
COC(=O)c1c(-c2cccs2)csc1NC(=O)COc1ccc(C(C)C)cc1 | nt | nt | -2 | 21µM* | ? | nt
COc1ccc2nc(N3CCCCC3)c(/C=C3\SC(=S)NC3=O)cc2c1 | 28 | -21% | -10 | ? | ? | ?
CCCCCCn1c(=O)n2n(c1=O)C[C@]1(OC(=O)NC3CC3)CN(S(=O)(=O)c3ccc(C)cc3)C[C@]1(O)C2 | 19 | nt | -1 | 12µM* | ? | nt
Cn1cccc1/C=N/n1c(-c2ccc(Cl)cc2)n[nH]c1=S | 19 | ? | -3 | ? | ? | 2.5µM*
N#CC(c1ccc(N)cc1)C(CC(=O)c1ccccc1)c1ccccc1 (stereo unspecified) | -16 | nt | -3 | 29µM* | ? | nt
CC(=O)c1ccc(Nc2nc(-c3ccccc3)nc3ccccc23)cc1 | -60* | nt | -5 | 21µM* | ? | nt
Clc1ccc(Cn2ncc3c(N4CCCC4)ncnc32)cc1 | ? | -10% | -3 | ? | -13% | 5%
CCOC(=O)C1(C)CCCN(C(=O)Cc2ccc3ccccc3c2)C1 (stereo unspecified) | 43 | nt | 4 | 9.2µM* | 29µM* | nt
Cc1ccc(Cn2c(Cc3ccccc3)nc3ccccc32)cc1 | 8 | ? | 5 | 16µM* | 18µM*! | 8.9µM*
Cc1ccc(S(=O)(=O)N(C)c2ccc(OCC(=O)OCc3cccc(Br)c3)cc2)cc1 | 12 | nt | -5 | 7% | ? | nt
CCOc1cc(-c2nc(-c3ccc(-c4ccccc4)nc3OCC)no2)cc(OCC)c1OCC | nt | nt | 4 | ? | ? | nt
CCCS(=O)(=O)N1CCN(Cc2cc(=O)n3nc(-c4ccc(OC)cc4)sc3n2)CC1 | nt | nt | -1 | nt | nt | nt
Clc1ccc(-c2nc(-c3ccccn3)no2)cc1 | nt | nt | 4 | nt | nt | nt
CCCCCCCCN1C(=O)[C@H](CC(=O)NCCCN2CCCC2=O)C[C@@]2(C(=O)OCC)CCCC=C12 | -12 | nt | 5 | ? | ? | nt
CCOC(=O)c1c(C)n(C)c2c(C)cc(O)c(OC(C)=O)c12 | -10 | 1% | 13 | 13µM* | 9.2µM* | -22%
O=C(CCCSc1nc2ccccc2s1)Nc1ccc(F)cc1 | nt | nt | 5 | nt | nt | nt
Cc1ccccc1/C=C/c1nc2ccccc2c(=O)[nH]1 | 35 | ? | -7 | ? | 16µM* | ?
CC(=O)N1c2ccc(S(=O)(=O)N3CCC(C(=O)Nc4cccc(C)n4)CC3)cc2CC1C (stereo unspecified) | 7 | ? | -2 | ? | ? | ?
CC(=O)Oc1cc(C(=O)OCC(=O)N2CCc3ccccc3C2)cc(OC(C)=O)c1OC(C)=O | 28 | nt | 1 | 5.2µM* | 4.1µM* | nt
SMILES | IL1B secr inh | VP16 counter | LDHA inh | DT40 TDP1 no CPT | TDP1 cell CPT | RORg inh
Cc1cc(C)n(-c2ccc(C(=O)OCC(=O)NC3CCC(C)CC3)cc2)n1 (stereo unspecified) | nt | nt | -3 | nt | nt | nt
COc1cccc(-c2c(-c3cc(OC)cc(OC)c3)n(C)c3ccc(Br)cc23)c1 | -17 | nt | -8 | 2% | 4% | nt
CC1=C(c2ccc(C)cc2)S(=O)(=O)NC1=NCCCN1CCN(c2ccccc2F)CC1 | nt | nt | -2 | 16µM* | ? | nt
Cc1ccc(NC2=CC(=O)CC(c3ccccc3)C2)cc1 (stereo unspecified) | -1 | 0% | -1 | 3.7µM* | 2.9µM* | 45%
COc1ccc(-c2nc3ccccc3c(=O)n2Cc2ccccc2)cc1COc1ccc(NC(C)=O)cc1 | nt | nt | 7 | nt | nt | nt
COc1ccc(Nc2nc(-c3ccc(C)cc3C)cs2)cc1 | nt | nt | 4 | nt | nt | nt
CC(=O)O[C@@]12CO[C@@H]1C[C@H](O)[C@@]1(C)C(=O)[C@H](O)C3=C(C)[C@@H](OC(=O)[C@H](O)[C@@H](NC(=O)OC(C)(C)C)c4ccccc4)C[C@](O)([C@@H](OC(=O)c4ccccc4)[C@H]21)C3(C)C | nt | -1% | nt | nt | nt | ?
Cc1c(Cl)cccc1NC(=O)C1CC(=O)N(C2CCCC2)C1 (stereo unspecified) | -58* | nt | -1 | -7% | 0% | nt
CCOC(=O)c1c(NC(=O)c2ccncc2)sc(C)c1C | -2 | 6% | -7 | ? | ? | -15%
Cc1nc2cc(NC(C)C(=O)Nc3ccccc3C(C)C)ccc2o1 (stereo unspecified) | nt | nt | 1 | nt | nt | nt
O=c1[nH]cnc2c1nc(SCc1cccc(Cl)c1)n2-c1ccccc1 | nt | nt | -1 | nt | nt | nt
O=C1N/C(=N/c2ccccn2)SC1Cc1ccccc1 (stereo unspecified) | 34 | 2.5µM* | 1 | ? | ? | 0.89µM*
CC(OC(=O)c1nn(C(C)C)c(=O)c2ccccc12)C(=O)Nc1ncc(Cl)cc1Cl (stereo unspecified) | 0 | -7% | -3 | 18µM* | ? | -11%
N=C1C=CC(=C(c2ccc(N)cc2)c2ccc(N)cc2)C=C1 | 0 | ? | 4 | 3.3µM* | 2.9µM* | -19%
O=C1C2C3c4ccccc4C(c4ccccc43)C2C(=O)N1c1cccnc1 (stereo unspecified) | -4 | -3% | -1 | 0% | 0% | -3%
COc1cc(/C=N/NC(=O)c2cccc([N+](=O)[O-])c2)ccc1OCc1ccccc1 | -3 | ? | -9 | ? | ? | 3.2µM*
Cc1ccc(N(C(C)C(=O)NCc2cccnc2)S(C)(=O)=O)cc1C (stereo unspecified) | nt | nt | -3 | nt | nt | nt
COCCCNC(=O)c1nc(Cc2c[nH]c3ccccc23)no1 | nt | nt | 10 | nt | nt | nt
C=Cn1ccnc1P(=S)(c1ccc2c(c1)c1ccccc1n2CC)c1nccn1C=C | ? | ? | -2 | ? | 29µM* | ?
CCCN(Cc1cccs1)C(=O)Nc1cc(C)cc(C)c1 | nt | nt | -5 | ? | 26µM* | nt
